16 compounds from ChEMBL document CHEMBL1961873, “Compounds: GSK PKIS; Assays: Nanosyn kinase panel” (2012) can be followed below.

Assay [1] has as its target Dual specificity protein kinase CLK3 (Homo sapiens) (UniProt P49761). Particulars: at 1 µM.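 Further: each value is the mean inhibition of CLK3.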
Assay [2] addresses Dual specificity tyrosine-phosphorylation-regulated kinase 1A (Homo sapiens) (UniProt Q13627). Particulars: at 0.1 µM.
The target is the same in assay [3]. Particulars: at 1 µM.
The target of assay [4] is Dual specificity tyrosine-phosphorylation-regulated kinase 1B (Homo sapiens) (UniProt Q9Y463). Particulars: at 0.1 µM.
Assay [5] shares this target. Particulars: at 1 µM.
The target in assay [6] is T1, Dual specificity tyrosine-phosphorylation-regulated kinase 2 (Homo sapiens) (UniProt Q92630).
T1 sequence (whole entry): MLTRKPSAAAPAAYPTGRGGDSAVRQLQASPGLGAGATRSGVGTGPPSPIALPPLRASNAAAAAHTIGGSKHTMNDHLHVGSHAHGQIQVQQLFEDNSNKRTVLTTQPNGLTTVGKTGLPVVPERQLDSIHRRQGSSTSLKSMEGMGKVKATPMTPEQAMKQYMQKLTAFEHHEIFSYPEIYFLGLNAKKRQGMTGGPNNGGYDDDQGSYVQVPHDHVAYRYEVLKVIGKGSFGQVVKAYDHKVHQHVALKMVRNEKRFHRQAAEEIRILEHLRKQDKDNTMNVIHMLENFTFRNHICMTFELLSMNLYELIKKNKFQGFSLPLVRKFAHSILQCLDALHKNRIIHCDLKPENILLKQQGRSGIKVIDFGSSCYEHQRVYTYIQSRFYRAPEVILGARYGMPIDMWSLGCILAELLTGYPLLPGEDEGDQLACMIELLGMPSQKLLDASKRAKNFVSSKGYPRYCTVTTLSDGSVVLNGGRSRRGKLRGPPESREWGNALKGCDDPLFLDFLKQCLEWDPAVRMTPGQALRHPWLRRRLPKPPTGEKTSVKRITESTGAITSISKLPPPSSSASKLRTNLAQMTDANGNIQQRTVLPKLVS
Particulars: at 0.1 µM.

For assay [7], the target named is T1, Dual specificity tyrosine-phosphorylation-regulated kinase 2 (Homo sapiens). Particulars: at 1 µM.
Assay [8] deals with Glycogen synthase kinase-3 alpha (Homo sapiens) (UniProt P49840). Particulars: at 0.1 µM.
For assay [9] the target is unchanged. Particulars: at 1 µM.
Assay [10] concerns the target Glycogen synthase kinase-3 beta (Homo sapiens) (UniProt P49841). Particulars: at 0.1 µM.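 Further: values are mean percent inhibition of GSK3B activity, from the GSK Published Kinase Inhibitor Set (PKIS) screening dataset.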

Sequence of Glycogen synthase kinase-3 alpha (Homo sapiens) (P49840 2-483 limits assumed): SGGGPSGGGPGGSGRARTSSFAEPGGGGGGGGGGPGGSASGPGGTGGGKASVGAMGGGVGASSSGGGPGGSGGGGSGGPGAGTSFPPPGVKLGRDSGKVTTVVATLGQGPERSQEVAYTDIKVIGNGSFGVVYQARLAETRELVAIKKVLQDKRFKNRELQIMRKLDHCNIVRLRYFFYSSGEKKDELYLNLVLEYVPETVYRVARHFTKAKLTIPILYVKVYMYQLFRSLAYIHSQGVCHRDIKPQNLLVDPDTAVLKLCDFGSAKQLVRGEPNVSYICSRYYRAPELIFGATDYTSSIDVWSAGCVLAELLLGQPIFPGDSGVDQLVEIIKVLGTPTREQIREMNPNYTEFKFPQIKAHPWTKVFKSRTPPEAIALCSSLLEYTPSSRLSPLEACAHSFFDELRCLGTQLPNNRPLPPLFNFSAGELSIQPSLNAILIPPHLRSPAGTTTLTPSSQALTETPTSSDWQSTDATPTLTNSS
Sequence of Dual specificity tyrosine-phosphorylation-regulated kinase 1B (Homo sapiens) (Q9Y463 whole entry, looked up): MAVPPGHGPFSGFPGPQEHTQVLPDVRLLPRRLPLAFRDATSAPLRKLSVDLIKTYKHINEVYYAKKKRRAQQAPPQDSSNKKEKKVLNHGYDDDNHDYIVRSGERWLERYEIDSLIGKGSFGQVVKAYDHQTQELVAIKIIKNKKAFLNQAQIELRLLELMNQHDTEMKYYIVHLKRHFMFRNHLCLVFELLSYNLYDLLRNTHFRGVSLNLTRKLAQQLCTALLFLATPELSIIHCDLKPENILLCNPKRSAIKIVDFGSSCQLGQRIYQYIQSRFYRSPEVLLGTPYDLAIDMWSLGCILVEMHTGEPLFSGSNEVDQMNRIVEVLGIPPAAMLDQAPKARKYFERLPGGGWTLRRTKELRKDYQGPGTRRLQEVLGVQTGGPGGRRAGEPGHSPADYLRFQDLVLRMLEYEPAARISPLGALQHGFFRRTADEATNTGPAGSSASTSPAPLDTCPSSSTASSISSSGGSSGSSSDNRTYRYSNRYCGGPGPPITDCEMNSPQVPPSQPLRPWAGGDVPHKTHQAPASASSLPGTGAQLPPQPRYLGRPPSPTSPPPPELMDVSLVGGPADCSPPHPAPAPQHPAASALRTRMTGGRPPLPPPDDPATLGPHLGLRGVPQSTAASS
Sequence of Dual specificity protein kinase CLK3 (Homo sapiens) (P49761 whole entry, looked up): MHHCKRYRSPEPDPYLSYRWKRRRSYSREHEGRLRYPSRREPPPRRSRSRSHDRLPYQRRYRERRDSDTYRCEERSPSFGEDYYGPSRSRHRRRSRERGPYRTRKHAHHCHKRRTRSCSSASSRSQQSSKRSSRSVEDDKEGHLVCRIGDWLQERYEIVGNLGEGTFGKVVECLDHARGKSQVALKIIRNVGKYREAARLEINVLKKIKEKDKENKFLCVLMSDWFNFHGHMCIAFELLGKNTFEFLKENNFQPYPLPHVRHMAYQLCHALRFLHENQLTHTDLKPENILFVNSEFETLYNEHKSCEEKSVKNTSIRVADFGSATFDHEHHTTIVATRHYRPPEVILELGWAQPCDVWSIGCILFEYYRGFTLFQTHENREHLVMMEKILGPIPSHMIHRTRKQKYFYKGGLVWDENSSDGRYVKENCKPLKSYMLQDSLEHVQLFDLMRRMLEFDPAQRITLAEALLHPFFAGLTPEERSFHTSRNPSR
Sequence of Glycogen synthase kinase-3 beta (Homo sapiens) (P49841 whole entry, looked up): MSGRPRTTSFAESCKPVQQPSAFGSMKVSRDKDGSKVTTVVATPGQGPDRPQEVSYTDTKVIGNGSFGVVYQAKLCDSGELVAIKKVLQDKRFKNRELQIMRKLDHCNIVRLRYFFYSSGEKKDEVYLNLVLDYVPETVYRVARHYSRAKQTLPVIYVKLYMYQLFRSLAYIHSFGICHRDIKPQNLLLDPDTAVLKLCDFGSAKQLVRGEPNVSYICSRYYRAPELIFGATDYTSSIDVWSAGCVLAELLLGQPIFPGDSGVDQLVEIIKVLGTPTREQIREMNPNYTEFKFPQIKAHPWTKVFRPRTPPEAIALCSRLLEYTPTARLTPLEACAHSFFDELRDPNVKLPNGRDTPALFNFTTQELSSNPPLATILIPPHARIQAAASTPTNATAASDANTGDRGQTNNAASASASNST

Usually inhibition stands for the drop in the measured response relative to a control, in per cent. Consider `CN1CCC(C(=O)Nc2n[nH]c3nnc(-c4ccccc4)cc23)CC1`, for which the inhibition in assay [1] was determined as 2.52%; in assay [2], 7.11%; in assay [3], 33.9%; in assay [4] it was 7.12%; in assay [5], 31.9%; in assay [6] it was 4.83%. For the same compound, the inhibition is 9.37% in [7], 79.5% in assay [8] and 85.7% in [9].

On to `COc1cc(C)c(NC(=O)CN(C)C)cc1Nc1nc(Nc2cccc(F)c2C(N)=O)c2cc[nH]c2n1`, for which the inhibition turned out to be 13.2% in assay [1]; 1.71% in assay [2]; 20% in [3]; 1.59% in assay [4]; 14.8% in assay [5]; 2.4% in [6]. Further, the inhibition in assay [7] was 5.3%; in assay [8], -0.24%; in assay [9], 1.07%; in [10] it was -1.22%.

Regarding `O=C1NC(=O)C(c2ccc(Cl)cc2)=C1Nc1ccc(Cl)c(C(=O)O)c1`, the inhibition in [1] is 4.58%; in assay [2] it was 3.92%; in assay [3], 17.2%; in [4], 3.26%; in assay [5], 8.51%; in assay [6] it was -2.12%. The inhibition in [7] was -1.19%; in assay [8], 21.4%; in [9] it was 72.1%.

With `COC(=O)Nc1nc2cc(Oc3cccc(NC(=O)Nc4cc(C(F)(F)F)ccc4F)c3)ccc2[nH]1`, the inhibition is 0.16% in [1]; -0.01% in [2]; 2.54% in assay [3]; -0.21% in [4]; 1.68% in assay [5]; -0.32% in [6]. The inhibition was -0.02% in assay [7], 1.75% in [8], 7.54% in assay [9] and 0.73% in [10].

On to `CCN1CCC(CC(=O)Nc2n[nH]c3nc(-c4cccs4)c(Br)cc23)CC1`, for which the inhibition in assay [1] was 4.44%; in assay [2], 4.33%; in assay [3], 20.6%; in [4], 4.83%; in assay [5], 22.3%; in [6], -0.64%. Moreover, the inhibition in [7] is 14%; in assay [8], 46.6%; in [9], 78.3%; in assay [10] it was 26.6%.

As for `Fc1cccc(COc2ccc(Nc3ncnc4cc(-c5ccc[nH]5)sc34)cc2Cl)c1`, the inhibition is -1.03% in [1]; -2.81% in assay [2]; -0.45% in [3]; -3.77% in [4]; -3.25% in assay [5]; 1.57% in assay [6]. In addition, the inhibition is 1.07% in assay [7], -2.13% in [8], 2.99% in [9] and -2.64% in assay [10].

For `CN(C)c1cc2c(Nc3ccc4nc(Cc5ccccc5)[nH]c4c3)ncnc2cn1`, the inhibition in assay [1] came out at 3%; in assay [2], 4.46%; in [3], 6.18%; in assay [4] it was 1.66%; in [5], 2.67%; in assay [6], 3.79%. In addition, the inhibition was 5.25% in assay [7], 2.41% in assay [8], 4.97% in [9] and 1.6% in [10].

Take `COC(=O)Nc1nc2cc(Oc3ccc(NC(=O)Nc4cccc(C(=O)O)c4)cc3)ccc2[nH]1`: the inhibition in assay [1] is 0.74%; in assay [2], -4.02%; in [3], -1.76%; in [4] it was -3.44%; in assay [5] it was -1.48%; in [6] it was 0.41%. Also, the inhibition is -0.17% in assay [7], -2.54% in assay [8], 1.82% in assay [9] and -2.48% in assay [10].

In the case of `COc1cccc(-n2ncc3c(N/N=C/c4cccc(F)c4)ncnc32)c1`, the inhibition was -0.14% in [1]; 2.01% in assay [2]; 25.9% in assay [3]; -1.44% in [4]; 14.9% in [5]; 4.29% in assay [6]. Besides, the inhibition in assay [7] was determined as 16.8%; in assay [8], 54.5%; in [9], 75.2%; in assay [10], 44.7%.

On to `COc1ccc(COc2ccc(Cc3cnc(N)nc3N)cc2OC)cc1`, for which the inhibition in [1] is -0.53%; in [2] it was 1.44%; in assay [3] it was 0.52%; in assay [4], 4%; in assay [5], 2.57%; in assay [6] it was -0.01%. The inhibition in [7] was 0.42%; in assay [8] it was 1.37%; in assay [9], 0.34%; in [10] it was 0.96%.

Take `Nc1nc(-c2ccccn2)c(-c2ccc3ncccc3n2)s1`: the inhibition in [1] is 4.76%; in assay [2], 7.05%; in assay [3] it was 18.3%; in [4], 3.14%; in assay [5] it was 8.56%; in assay [6], 2.04%. Also, the inhibition in assay [7] is 4.58%; in [8], 3.86%; in [9] it was 12.8%; in assay [10], 3.76%.

On to `Cn1cc(C=C2C(=O)Nc3cccnc32)c2ccccc21`, for which the inhibition in [1] was -1.26%; in assay [2], 2.68%; in [3], 10.6%; in assay [4], 0.78%; in [5] it was 4.49%; in assay [6] it was 2.52%. In addition, the inhibition in assay [7] was determined as 4.08%; in [8] it was 4.33%; in assay [9] it was 12.2%; in assay [10] it was 3.54%.

As for `COc1cc2ncn(-c3cc(OCc4ccccc4Cl)c(C(N)=O)s3)c2cc1OC`, the inhibition in assay [1] worked out at 4.39%; in assay [2] it was 0.59%; in assay [3] it was 4.21%; in assay [4] it was 1.28%; in [5], 0.48%; in assay [6], 0.19%. The inhibition in assay [7] was 2.53%; in [8], 2.18%; in [9], 9.18%; in assay [10] it was 1.21%.

Take `Cc1cc(O)cc(C)c1/C=C/c1cncc(-c2nn[nH]n2)c1`: the inhibition in assay [1] was -1.62%; in assay [2], 1.17%; in assay [3], 2.98%; in [4] it was -1.94%; in [5], -1.27%; in [6] it was 2.24%. Also, the inhibition in assay [7] is 3.95%; in assay [8], -2.04%; in assay [9], 3.03%; in [10], -2.15%.

As for `NC(=O)c1ccc(-c2nc(-c3ccccn3)c(-c3ccc4c(c3)OCO4)[nH]2)cc1`, the inhibition in assay [1] is 1.76%; in [2] it was 1.47%; in [3], 3.08%; in assay [4], -0.77%; in [5], 0.83%; in assay [6], 1.43%. For the same compound, the inhibition in assay [7] came to 1.31%; in assay [8], 2.47%; in assay [9], 3.92%; in [10] it was 1.88%.

For the compound `[O-][S+]1CCN(Cc2ccc(-c3ccc4ncnc(Nc5ccc(OCc6ccccc6)c(F)c5)c4c3)o2)CC1`, the inhibition in [1] is 11.2%; in assay [2], 2.61%; in assay [3] it was 2.98%; in assay [4], 1.09%; in assay [5] it was 1.08%; in assay [6], 1.63%. The inhibition in [7] was 3.4%; in assay [8] it was 0.27%; in [9], 2.88%; in [10], -0.3%.
